Test results taken from PubChem BioAssay AID1259415 (National Center for Advancing Translational Sciences (NCATS), 2018).
In all, about 410,000 compounds went through this assay and about 18,000 (4.4%) were called active. Not shown: some 7% with an inconclusive outcome. Rule as the data show it: active = activity change below about -60%; inconclusive = no clear call, values can overlap the other calls; inactive = above about -39%. The entries come from a sample that favours actives as a whole.

Assay: qHTS Assay for inhibitors of the human cytomegalovirus (HCMV)
Details: HFF cells, HCMV-luciferase reporter, 72 h; at 57.5 µM; active compounds read low
How it was run: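 Compounds were evaluated in HFFs infected with an HCMV luciferase reporter virus (MOI 1 PFU/cell). Luciferase in lysates collected 72 h post infection served as the replication measure.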
% is scaled to controls: 0 for no effect and ±100 for the full control effect.

Row | Structure (SMILES) | activity change, negative = inhibition
1 | CCOC(=O)c1c(-c2ccc(C)cc2C)csc1NC(=O)CSc1nnnn1C | -95.4% (active)
2 | CCCCCCCCCCCCn1ccc(=N)cc1 | -96.6% (active)
3 | COc1ccc(Cl)cc1NC(=O)CSc1nc2ccccc2c2nc(-c3ccccc3)nn12 | 11.6% (inactive)
4 | COc1cc(/C=C/C(=O)O)cc(S(=O)(=O)Nc2ccccc2SC)c1OC | -14.9% (inactive)
5 | COc1ccc(NC(=O)C2CCCN(S(=O)(=O)c3cccc4nonc34)C2)cc1Cl (stereo not drawn) | -11.9% (inactive)
6 | Cc1nn2c(NCCN(C)C)c3c(nc2c1-c1ccccc1)CCC3 | -16.5% (inactive)
7 | Nc1ccc(-c2sc(N)nc2-c2ccccc2)cc1 | -103% (active)
8 | CSc1ccc(CCNC(=O)c2cc(C)nc3c2c(C)nn3-c2cccc(F)c2)cc1 | 30.7% (inactive)
9 | Cc1sc2ncnc(N3CCC(C(=O)Nc4ccc(F)cc4Cl)CC3)c2c1C | -21.6% (inactive)
10 | Nc1cc(N)nc(SCC(=O)Nc2cccc(S(=O)(=O)N3CCCCC3)c2)n1 | -9.15% (inactive)
11 | Cc1ccc2c(c1)N(C(=O)Nc1ccc(Br)cc1F)CCO2 | -2.87% (inactive)
12 | COc1ccc(Cn2c(-c3ccc(Cl)cc3)c[n+]3ccccc23)cc1 | -95.3% (active)
13 | CCOc1ccccc1C(=O)Nc1ccc2c(c1)N(C)C(=O)c1ccccc1S2 | 5.48% (inactive)
14 | Cc1ccccc1C(=O)Nc1sc2c(c1C(=O)N1CCC(C)CC1)CCCC2 | -11.9% (inactive)
15 | Cc1ccc(S(=O)(=O)c2c(Nc3cccc(Cl)c3)sc(C(=O)c3ccc4c(c3)OCO4)c2N)cc1 | 9.79% (inactive)
16 | Cc1cccc(NC(=O)Nc2cccc(Oc3c(F)c(F)c(F)c(F)c3F)c2)c1 | -76.5% (active)
17 | O=C(NCCc1ccc(Cl)cc1)c1ccc2c(c1)N(Cc1ccc(F)cc1)C(=O)CS2 | 2.62% (inactive)
18 | Cc1ccc(Nc2nc(Cl)c(C=O)s2)cc1 | -12.1% (inactive)
19 | CCOC(=O)C1CCCN(CC(=O)Nc2cc(C)c3c(=O)oc4ccccc4c3n2)C1 (stereo not drawn) | 17.3% (inactive)
20 | CCOc1ccc(C(=O)/C=C/c2cn(CC(O)CN3CCCCCC3)c3ccccc23)cc1 (stereo not drawn) | -29% (inactive)
21 | COc1ccc(-c2nc3ccccc3s2)cc1NC(=O)COc1ccccc1C | 47.9% (inactive)
22 | COC(=O)c1c(C)oc2ccc(N(C(=O)Oc3ccccc3)S(=O)(=O)c3ccccc3)cc12 | -63.7% (active)
23 | COC(=O)c1ccc(/C=N/OCC(=O)Nc2cc(F)ccc2F)cc1 | 36.6% (inactive)
